Sm TGR block: qHTS Assay for the Inhibitors of Schistosoma Mansoni Peroxiredoxins; purified TGR, DTNB reduction, TNB absorbance 405 nm; 360,000 compounds, 3% hits; Potency, µM (highest dose often 114 µM), actives largely listed as inhibitors; note: nearly all actives have a fitted effect of over 60% in size
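Kinetic colorimetric format: TGR-catalysed, NADPH-driven DTNB reduction monitored via TNB absorbance. Enzyme dispensed at 20 nM; compound exposure 15 min at room temperature before reaction start.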
LmPK inh: qHTS Assay for Inhibitors of Leishmania Mexicana Pyruvate Kinase (LmPK) | 290,000 compounds, 0.37% hits | Potency, µM (highest dose often 57.5 µM), most hits filed as inhibitors | Q27686 | purified LmPK, Kinase-Glo ATP luminescence, 1 h
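Purified LmPK (0.1 nM) with 0.5 mM PEP and 0.1 mM ADP in imidazole buffer pH 7.2 with MgCl2/KCl, 1 h at room temperature. ATP formed was read by luciferase luminescence and normalized to no-enzyme and uninhibited controls.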
Shiga inhibitor: A qHTS for Small Molecule Inhibitors of Shiga Toxin | Vero cells, Shiga toxin protein synthesis inhibition reporter | 290,000 compounds, 9.2% hits | inhibition, % at 38.7 µM | AID 2315, 2010; in the data active = inhibition mostly above about 28%, no sharp cut-off; inactive = mostly below about 43%
TbPYK inhibitor: qHTS of Trypanosoma Brucei Inhibitors. pyruvate kinase (Trypanosoma brucei), Q57TT1. AID 624173, 2012. TbPYK enzyme, Kinase-Glo Plus ATP luminescence, 45 min. 410,000 compounds, 0.12% hits. Potency, µM (series often up to 76.8 µM), usual class: inhibitors; note: nearly all actives have a fitted effect of over 50% in size
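Enzyme and substrate buffer are dispensed first and compound is pin-transferred. ADP at 130 uM final then starts the reaction, which runs 45 min at room temperature. Detection reagent is added for 10 min before luminescence is imaged.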
FBPA Giardia inh: qHTS Assay for Inhibitors of Fructose-1,6-bisphosphate Aldolase from Giardia Lamblia; A8B2U2; purified Giardia FBPA; Potency, µM (titrated, usually from 59.6 µM), actives largely listed as inhibitors; 290,000 compounds, 0.71% hits; note: nearly all actives have a fitted effect of over 55% in size
Target sequence (A8B2U2 whole entry, looked up): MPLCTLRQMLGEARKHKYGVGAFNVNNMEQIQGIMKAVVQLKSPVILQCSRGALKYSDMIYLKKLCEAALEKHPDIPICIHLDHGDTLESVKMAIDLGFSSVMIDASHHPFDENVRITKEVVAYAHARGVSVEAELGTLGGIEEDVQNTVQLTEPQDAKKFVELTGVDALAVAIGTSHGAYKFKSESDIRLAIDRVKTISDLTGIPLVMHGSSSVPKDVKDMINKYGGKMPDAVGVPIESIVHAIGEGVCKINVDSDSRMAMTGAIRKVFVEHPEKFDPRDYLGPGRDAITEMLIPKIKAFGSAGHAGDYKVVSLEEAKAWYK
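40 nM FBPA preincubated 10 min at RT with compound (up to 57.5 uM final), then substrate plus GAPDH/TPI/NAD/arsenate coupling and diaphorase/resazurin added. Fluorescence read after 20 min at RT, 525/598 nm.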
CHX counter: Cycloheximide Counterscreen for Small Molecule Inhibitors of Shiga Toxin | cell reporter, cycloheximide protein synthesis inhibition counterscreen | max response, % | 300,000 compounds, 12% hits; in the data active = max response mostly above about 13%, no sharp cut-off; inactive = mostly below about 14%; note: read at 38.3 µM for the half of the compounds with a filed dose
Numbers stand for hits; – = inactive; ? = inconclusive; · = no result given; [ ] = remark or other dose. Shown is part of a subset that was picked to be rich in hits. Unless noted, calls come from the whole dose curve; as a rule, active = well fitted curve in the direction sought with a large enough effect; inconclusive = small, poorly fitted or top-dose-only effect, or another doubt; inactive = no such curve, though single readings can be large; an effect the other way counts as inactive or inconclusive.

SMILES	Sm TGR block	LmPK inh	Shiga inhibitor	TbPYK inhibitor	FBPA Giardia inh	CHX counter
Nc1sccc1C(=O)c1ccccc1	20µM	–	–	–	–	–
COc1ccc(-c2noc(CCC(=O)NCCc3ccccc3)n2)cc1	–	–	–	–	–	25
Cc1cc(C)c2c(N)c(C(=O)c3ccccc3)sc2n1	–	–	–	–	–	–
CN(C)c1ccc(NC(=O)Cn2cc3c(n2)CCCC3)cc1	–	–	72	–	–	56
O=C(NN=C1CCCCCCCCCCC1)c1ccccc1F	–	–	70	–	–	78
CC(C)C(c1nnnn1Cc1ccc(F)cc1)N1CCN(C2CCCCC2)CC1 (configuration not stated)	–	–	–	–	–	–
COc1ccc(N=Cc2sc3ccccc3c2Cl)cc1	–	–	–	–	–	25
CCOC(=O)c1sc(NC(=O)c2nc(SCC)ncc2Cl)c(C(=O)OCC)c1C	–	·	·	–	·	·
O=C(Nc1nnc(S(=O)(=O)N2CCOCC2)s1)c1cccc(F)c1	–	–	31	–	?	20
Cc1nc2nc(-c3ccccc3)cn2nc1C	–	13µM	85	–	–	28
COC(=O)c1cnc(Nc2nc(CN)cs2)nc1C(F)(F)F	·	·	·	–	·	·
Cc1ccccc1C1NC(=S)NC2=C1C(=O)CCC2 (configuration not stated)	–	–	–	–	–	–
Cc1cccc(-c2cc3nc4c(c(N5CCCC(O)C5)n3n2)CCC4)c1 (configuration not stated)	–	–	–	–	–	–
O=c1c(S(=O)(=O)c2ccccc2)cn(Cc2ccccc2)c2cc(N3CCOCC3)c(F)cc12	–	·	·	–	·	·
Cc1cccc(-n2ncc3c(NNC(=O)c4ccco4)ncnc32)c1	?	–	–	–	–	20
COc1ccccc1OCCCOc1c(Cl)cc(C)cc1Cl	–	–	–	–	–	15
CCC(C)(C)NC(=O)COc1ccc(C(=O)c2ccccc2)cc1	–	–	–	–	–	22
CN(Cc1ccccc1)C(=O)c1ccc(NC(=O)C2=CSCCO2)cc1	–	–	44	–	·	48
CN(C)CCN(C(=O)c1ccc(S(=O)(=O)N(C)c2ccccc2)cc1)c1nc2ccc(Cl)cc2s1	–	–	64	–	·	34
Cc1nc2cc(-c3ccc(Br)cc3)[nH]n2c(=O)c1Cl	–	–	–	–	?	–
COc1cccc(CNC(=O)Cc2ccc(NC(=O)C3=C(C)OCCS3)cc2)c1	–	–	41	–	·	29
O=c1cc2c(nn1Cc1ccc(F)cc1)-c1ccccc1CC2	–	–	–	–	–	–
O=C(N/N=C/c1ccccc1)c1cccc2ccccc12	·	·	·	–	·	·
O=C(Nc1ccccc1C(=O)OCc1cc(=O)n2c3c(sc2n1)CCCC3)c1cccc(Cl)c1	–	·	·	–	·	·
CCOc1ccc(C2C(=O)N(C3CCCCCC3)CC(=O)N2CCc2ccccc2)cc1OC (configuration not stated)	–	·	·	–	·	·
SMILES	Sm TGR block	LmPK inh	Shiga inhibitor	TbPYK inhibitor	FBPA Giardia inh	CHX counter
Cc1ccc(S(=O)(=O)N/N=C\c2ccc3c(c2)OCO3)cc1C	–	–	–	–	·	–
CN(C(=O)c1ccc(Br)o1)C1CCCCC1	–	–	67	–	–	33
COc1cccc(NC(=O)Cn2c(=O)n(Cc3ccc(C(=O)NCc4ccc5c(c4)OCO5)cc3)c(=O)c3ccccc32)c1	–	·	·	–	·	·
COc1ccc2c(c1)CC1(CN2C)C(=O)NC(=O)N(c2ccc(C)cc2)C1=O (configuration not stated)	50µM	–	–	–	?	–
CN1C(C(=O)c2ccccc2)=C(NC(=O)c2ccccc2Br)c2ccccc2S1(=O)=O	–	·	·	–	·	·
CC1=NNC(=O)C1C(c1ccc(Cl)cc1)C(C#N)C#N (configuration not stated)	11µM	–	–	–	–	–
O=C(/C=C/c1ccc(OCc2cccc(Cl)c2)cc1)N1CCOCC1	–	–	–	–	–	24
CCOC(=O)C1=CCC(c2ccc(Cl)cc2)N(S(=O)(=O)c2ccc(C)cc2)C1 (configuration not stated)	·	·	·	–	·	·
COc1ccccc1C(=O)COC(=O)/C=C/c1ccccc1	–	–	100	–	·	53
COC(=O)c1ccc(OCCOc2ccccc2)cc1	–	–	59.1	–	–	22.1
Cc1ccc(NC(=S)Nc2cccnc2)c(S(=O)(=O)N2CCCCC2)c1	14.1µM	–	–	–	–	–
CC(O)CN=c1cc(-c2ccccc2)oc2ccc(Cl)cc12 (configuration not stated)	–	–	77	–	–	55
Cc1ccn2c(=O)nc(SCC(=O)N3CCCCC3)nc2c1	–	·	·	–	·	·
CCc1ccc(NC(=O)CSc2ncc(S(=O)(=O)c3cc(C)ccc3C)c(=O)[nH]2)cc1	–	·	·	–	·	·
O=C(Cc1ccc(Cl)cc1)Nc1ncc([N+](=O)[O-])s1	?	–	67	–	–	43
CCCCCCCCCCOc1cc2c(=O)c(C(=O)OCC)c[nH]c2cc1OCC	·	·	·	–	·	·
C/C(=N/O)c1no[n+]([O-])c1/C(C)=N\O	7.1µM	–	–	–	–	–
Nc1ccc(NC(=O)NC2CCCCC2)cc1[N+](=O)[O-]	–	–	65	–	–	33
CC(C)Cc1cc(C(=O)Nc2cc(Cl)ccc2Cl)no1	–	–	–	–	–	–
O=c1cc(-c2ccc3c(c2)OCCO3)oc2ccc(Cl)cc12	–	–	76	–	–	47
Cc1ccc(-n2c(C)cc(/C=C3/C(=O)NC(=O)N(C)C3=O)c2C)cc1	–	–	–	–	–	–
CN1CCSc2ccc(C(=O)NCc3cccc(F)c3)cc21	–	–	–	–	–	13.1
CCC(Cc1c(I)cc(I)c(O)c1I)C(=O)O (configuration not stated)	·	·	·	–	·	·
Cc1ccccc1CNC(=O)c1ccc(CS(=O)Cc2ccc(Cl)cc2)o1 (configuration not stated)	–	·	·	–	·	·
Cc1nc2nc(-c3ccc(F)cc3)cn2nc1C	–	?	–	?	–	32
SMILES	Sm TGR block	LmPK inh	Shiga inhibitor	TbPYK inhibitor	FBPA Giardia inh	CHX counter
NCCC[C@@H](CC(=O)N[C@@H]1CCCC[C@H]1C(=O)N[C@H](CC(=O)N[C@@H](CCC(=O)O)CC(=O)O)Cc1ccccc1)NC(=O)C[C@H](Cc1c[nH]c2ccccc12)NC(=O)[C@@H]1CNCC[C@H]1N	·	·	·	·	–	·
CC(C)([CH2][Sn]([CH2]C(C)(C)c1ccccc1)([CH2]C(C)(C)c1ccccc1)[O][Sn]([CH2]C(C)(C)c1ccccc1)([CH2]C(C)(C)c1ccccc1)[CH2]C(C)(C)c1ccccc1)c1ccccc1	·	·	–	·	–	–
C=CCN(CC=C)CCOc1ccc2ccccc2c1	–	–	–	–	?	21
O=C(CSC1=NNC(c2ccccn2)S1)Nc1ccccc1 (configuration not stated)	?	–	–	–	?	22
Cc1ccc(NC(=O)c2ccc3nc[nH]c3c2)c(O)c1	–	–	73.5	–	–	32.7
Cc1ccc(C2CC(=O)N(Cc3ccccc3)c3c2c(C)nn3-c2nc(C)cc(C)n2)cc1 (configuration not stated)	–	·	·	–	·	·

High-throughput results (PubChem)
